AC50 and outcome data for seven compounds are collected here from PubChem BioAssay (EPA / NIEHS).

In test [1] the target is Bile acid receptor (Homo sapiens) (UniProt Q96RI1). As to the kind of experiment: ATG_IR1_CIS: Attagene CIS-FACTORIAL HepG2 Assay for human Nuclear Receptor Subfamily 1 Group H Member 4 (NR1H4), IR1 submotif (AID 2282946). To be noted: IR1 reporter transcription, actives raise or lower the signal. The essentials:
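HepG2 cells transiently transfected with multiple cis-promoter-driven reporter units to measure endogenous transcription factor activity; 24 h exposure. Reporter mRNA read by RT-PCR, FAM labelling, HpaI digestion and capillary electrophoresis. Bidirectional fit versus DMSO.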

A short description of test [2]: ATG_GRE_CIS: Attagene CIS-FACTORIAL HepG2 Assay for human Glucocorticoid Response Elements (GRE) (AID 2282947). To be noted: HepG2 GRE cis-reporter, Attagene multiplex mRNA; actives raise or lower the signal. In outline:
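Transiently transfected HepG2 cells carrying GRE cis-reporter units (endogenous TF activity) dosed 24 h; reporter mRNA quantified by RT-PCR, 6-FAM labelling, HpaI digestion and capillary electrophoresis. Bidirectional fit versus DMSO baseline.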

Test [3] in a line: ATG_ISRE_CIS: Attagene CIS-FACTORIAL HepG2 Assay for human Interferon Regulatory Factor 1 (IRF1) binding to an Interferon-Stimulated Response Element (ISRE) (AID 2282948). To be noted: HepG2 ISRE cis-reporter (Attagene), mRNA transcription readout; actives raise or lower the signal. The essentials: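 Quantitation relies on labelled RT-PCR fragments separated by capillary electrophoresis. Human HepG2 cells bearing cis-promoter reporter constructs were treated 24 h; DMSO served as baseline for bidirectional fitting.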

Test [4] is described as follows: ATG_M_32_CIS: Attagene CIS-FACTORIAL HepG2 Assay for M32 Transcription Factor (Internal Marker) (AID 2282949).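 Note: background control marker of the multiplexed CIS panel rather than a real target.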 The settings on record: HepG2 Attagene cis-factorial M32 reporter, mRNA; actives raise or lower the signal. The essentials: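 Fluorescent capillary electrophoresis peaks of HpaI-digested, FAM-labelled RT-PCR reporter products give the signal. Source: transiently transfected human liver HepG2 cells, 24 h after chemical dosing; bidirectional fitting against DMSO.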

Test [5] in a line: ATG_M_06_CIS: Attagene CIS-FACTORIAL HepG2 Assay for M06 Transcription Factor (Internal Marker) (AID 2282950). To be noted: HepG2 Attagene CIS-FACTORIAL M06 internal marker reporter; actives raise or lower the signal. In outline: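 Internal background marker within multiplexed cis-reporter HepG2 system. Cells transiently transfected, dosed 24 h; reporter mRNA measured by RT-PCR, HpaI digestion and capillary electrophoresis. Bidirectional fit relative to DMSO.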

The target of test [6] is Hypoxia-inducible factor 1-alpha (Homo sapiens) (UniProt Q16665). Description: ATG_HIF1a_CIS: Attagene CIS-FACTORIAL HepG2 Assay for human Hypoxia Inducible Factor 1 (HIF1A) (AID 2282951). The settings on record: HepG2 Attagene cis-factorial HIF1a reporter transcription; actives raise or lower the signal. In outline: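 HepG2 cells transiently transfected with multiple cis-regulated reporter transcription units measure endogenous transcription factor activity. After 24 h exposure, reporter mRNA is quantified by RT-PCR with 6-FAM labelling, HpaI digestion and capillary electrophoresis. Bidirectional fitting against DMSO.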

For test [7], the target named is Hepatocyte nuclear factor 6 (Homo sapiens) (UniProt Q9UBC0). Description: ATG_HNF6_CIS: Attagene CIS-FACTORIAL HepG2 Assay for human Hepatocyte Nuclear Factor 6 (HNF6) (AID 2282952). To be noted: HepG2 Attagene cis-factorial HNF6 reporter transcription; actives raise or lower the signal. In outline:
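HepG2 cells transiently transfected with cis-element-driven multiplexed reporter units measuring endogenous transcription factor activity. After 24 h exposure, reporter mRNA quantified by RT-PCR, FAM-labelled fragments and capillary electrophoresis; bidirectional fitting versus DMSO.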

For test [8], the target named is Heat shock factor protein 1 (Homo sapiens) (UniProt Q00613). Description: ATG_HSE_CIS: Attagene CIS-FACTORIAL HepG2 Assay for human Heat Shock Transcription Factor 1 (HSE) (AID 2282953). To be noted: HepG2 HSE cis-reporter, Attagene RNA transcription; actives raise or lower the signal. The essentials:
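HepG2 cells transfected with cis-promoter reporter units sensing endogenous transcription factor activity; reporter mRNA quantified 24 h post-dose by RT-PCR and capillary electrophoresis of 6-FAM-labelled products. Bidirectional fitting against DMSO.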

Test [9] in a line: ATG_MRE_CIS: Attagene CIS-FACTORIAL HepG2 Assay for human Metal Responsive Element (MRE) (AID 2282954). To be noted: HepG2 MRE cis-reporter transcription, Attagene multiplex; actives raise or lower the signal. The essentials: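 HepG2 cells transiently transfected with cis-element-driven reporter units; mRNA measured 24 h after dosing. Reporter transcripts quantified by RT-PCR, FAM labelling, HpaI digestion and capillary electrophoresis; bidirectional fit versus DMSO.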

The target of test [10] is Paired box protein Pax-6 (Homo sapiens) (UniProt P26367). Description: ATG_Pax6_CIS: Attagene CIS-FACTORIAL HepG2 Assay for human Paired Box 6 (PAX6) (AID 2282956). To be noted: HepG2 CIS-FACTORIAL PAX6 reporter transcription, RNA readout; actives raise or lower the signal. The essentials:
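After twenty-four hours of chemical exposure, transfected HepG2 cells are harvested for RNA. Cis-promoter reporter transcripts are amplified, fluorescently labelled and sized by capillary electrophoresis, with gain and loss of signal scored against DMSO.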

Test [11] is described as follows: ATG_PXRE_CIS: Attagene CIS-FACTORIAL HepG2 Assay for human Pregnane X Receptor Element (PXRE) (AID 2282957). The settings on record: HepG2 Attagene CIS-FACTORIAL PXRE reporter, mRNA; actives raise or lower the signal. In outline: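 HepG2 cells transiently transfected with cis-element-driven multiplexed reporter units; after 24 h chemical exposure, reporter mRNA measured by RT-PCR, 6-FAM labelling, HpaI digestion and capillary electrophoresis. Bidirectional fitting relative to DMSO.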

The nature of test [12]: ATG_PPRE_CIS: Attagene CIS-FACTORIAL HepG2 Assay for human Peroxisome Proliferator-activated Response Element (PPRE) (AID 2282958). The settings on record: HepG2 PPRE cis-element reporter, Attagene transcription factor profiling; actives raise or lower the signal. The essentials: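 HepG2 cells are transiently transfected with multiplexed cis-promoter reporter units to report endogenous PPAR activity. After 24 h dosing, reporter mRNA is read by RT-PCR and capillary electrophoresis. Fitting is bidirectional against DMSO.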

Test [13] is described as follows: ATG_RORE_CIS: Attagene CIS-FACTORIAL HepG2 Assay for human RAR-related Orphan Receptor Element (RORE) (AID 2282959). The settings on record: HepG2 Attagene cis-factorial RORE reporter, mRNA; actives raise or lower the signal. In outline:
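HepG2 cells carrying transiently transfected cis-regulated reporter units; RORE-driven reporter mRNA quantified 24 h post-dosing by RT-PCR, 6-FAM primer extension, HpaI digestion and capillary electrophoresis. Bidirectional fit versus DMSO.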

A short description of test [14]: ATG_Sox_CIS: Attagene CIS-FACTORIAL HepG2 Assay for human SRY-box transcription factor (SOX) (AID 2282960). The settings on record: HepG2 Attagene cis-factorial SOX reporter, mRNA; actives raise or lower the signal. The essentials: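 HepG2 cells transiently transfected with multiple cis-regulated reporter units, then dosed for 24 h. Reporter mRNA quantified by RT-PCR, fluorescent labelling, HpaI digestion and capillary electrophoresis; bidirectional fit versus DMSO.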

A short description of test [15]: ATG_SREBP_CIS: Attagene CIS-FACTORIAL HepG2 Assay for human Sterol Regulatory Element Binding (SREBP) (AID 2282962). The settings on record: HepG2 Attagene cis-factorial SREBP reporter, mRNA; actives raise or lower the signal. The essentials: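 Twenty-four hours after chemical dosing of transfected HepG2 cultures, reporter RNA was converted to cDNA, amplified, end-labelled with 6-FAM and resolved by capillary electrophoresis. Responses were fitted relative to DMSO.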

The target in test [16] is Signal transducer and activator of transcription 3 (Homo sapiens) (UniProt P40763). As to the kind of experiment: ATG_STAT3_CIS: Attagene CIS-FACTORIAL HepG2 Assay for human Signal Transducer and Activator of Transcription 3 (STAT3) (AID 2282963). To be noted: HepG2, Attagene cis-factorial STAT3 reporter transcription; actives raise or lower the signal. The essentials:
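HepG2 cells transiently transfected with multiple cis-element-driven reporter units report endogenous transcription factor activity. After 24 h compound exposure, reporter mRNA is measured by RT-PCR, 6-FAM labelling, HpaI digestion and capillary electrophoresis. Fitted bidirectionally versus DMSO.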

A short description of test [17]: ATG_TA_CIS: Attagene CIS-FACTORIAL HepG2 Assay for human TA Basal Promoter (AID 2282964). The settings on record: HepG2 Attagene CIS-factorial TA basal promoter reporter; actives raise or lower the signal. The essentials:
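HepG2 cells transiently transfected with multiple reporter units under cis promoter elements, reporting endogenous transcription factor activity; this endpoint tracks the TA basal promoter as background control. Reporter mRNA after 24 h dosing measured by RT-PCR/capillary electrophoresis; bidirectional fits versus DMSO.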

A short description of test [18]: ATG_TCF_b_cat_CIS: Attagene CIS-FACTORIAL HepG2 Assay for human T-Cell-Factor with beta-catenin (TCF/b-cat) (AID 2282965). The settings on record: HepG2 TCF/beta-catenin cis-reporter transcription, actives raise or lower the signal. In outline:
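HepG2, transient MRTU transfection, cis-element-driven reporters (endogenous TFs). 24 h compound exposure. Readout: reporter mRNA by RT-PCR + 6-FAM primer extension, HpaI digest, capillary electrophoresis. Gain/loss fit vs DMSO baseline.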

Test [19] addresses Transcription factor Sp1 (Homo sapiens) (UniProt P08047). Description: ATG_Sp1_CIS: Attagene CIS-FACTORIAL HepG2 Assay for human Specificity Protein 1 (Sp1) (AID 2282961). The settings on record: HepG2 Sp1 cis-reporter transcription, actives raise or lower the signal. The essentials:
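HepG2 cells transiently transfected with multiplexed cis-regulated reporter constructs, chemical exposure 24 h. Reporter mRNA quantified by RT-PCR with capillary electrophoresis; bidirectional fit relative to DMSO.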

Test [20] is described as follows: ATG_PBREM_CIS: Attagene CIS-FACTORIAL HepG2 Assay for human Phenobarbital-responsive Enhancer Module (PBREM) (AID 2282955). To be noted: HepG2 PBREM cis-reporter, Attagene multiplexed transcription; actives raise or lower the signal. The essentials:
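HepG2 cells transiently transfected with multiple cis-regulated reporter units measure endogenous transcription factor activity; 24 h compound exposure. Reporter mRNA quantified by RT-PCR, fluorescent labelling, HpaI digestion and capillary electrophoresis; bidirectional fit versus DMSO.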

The source made the active and inactive calls. Rule for the calls: active = hit-call score of the fitted dose curve at least 0.9, where 1 is the maximum; inactive = score below 0.9.

Sequence of Hepatocyte nuclear factor 6 (Homo sapiens) (Q9UBC0 whole entry, looked up, the tested form may be a part): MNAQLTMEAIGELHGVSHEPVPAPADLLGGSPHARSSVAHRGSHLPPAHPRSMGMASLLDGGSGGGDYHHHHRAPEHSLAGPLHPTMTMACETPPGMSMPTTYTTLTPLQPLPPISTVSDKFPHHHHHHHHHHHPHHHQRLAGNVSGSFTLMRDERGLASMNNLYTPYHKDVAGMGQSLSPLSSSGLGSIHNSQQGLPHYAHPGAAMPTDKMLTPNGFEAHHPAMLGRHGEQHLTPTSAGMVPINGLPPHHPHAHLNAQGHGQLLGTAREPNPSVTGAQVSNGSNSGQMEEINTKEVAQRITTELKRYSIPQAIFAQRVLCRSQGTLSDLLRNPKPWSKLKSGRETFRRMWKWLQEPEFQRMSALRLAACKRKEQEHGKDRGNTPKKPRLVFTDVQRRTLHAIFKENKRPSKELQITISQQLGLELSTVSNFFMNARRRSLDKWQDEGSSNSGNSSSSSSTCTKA
Sequence of Signal transducer and activator of transcription 3 (Homo sapiens) (P40763 whole entry, looked up): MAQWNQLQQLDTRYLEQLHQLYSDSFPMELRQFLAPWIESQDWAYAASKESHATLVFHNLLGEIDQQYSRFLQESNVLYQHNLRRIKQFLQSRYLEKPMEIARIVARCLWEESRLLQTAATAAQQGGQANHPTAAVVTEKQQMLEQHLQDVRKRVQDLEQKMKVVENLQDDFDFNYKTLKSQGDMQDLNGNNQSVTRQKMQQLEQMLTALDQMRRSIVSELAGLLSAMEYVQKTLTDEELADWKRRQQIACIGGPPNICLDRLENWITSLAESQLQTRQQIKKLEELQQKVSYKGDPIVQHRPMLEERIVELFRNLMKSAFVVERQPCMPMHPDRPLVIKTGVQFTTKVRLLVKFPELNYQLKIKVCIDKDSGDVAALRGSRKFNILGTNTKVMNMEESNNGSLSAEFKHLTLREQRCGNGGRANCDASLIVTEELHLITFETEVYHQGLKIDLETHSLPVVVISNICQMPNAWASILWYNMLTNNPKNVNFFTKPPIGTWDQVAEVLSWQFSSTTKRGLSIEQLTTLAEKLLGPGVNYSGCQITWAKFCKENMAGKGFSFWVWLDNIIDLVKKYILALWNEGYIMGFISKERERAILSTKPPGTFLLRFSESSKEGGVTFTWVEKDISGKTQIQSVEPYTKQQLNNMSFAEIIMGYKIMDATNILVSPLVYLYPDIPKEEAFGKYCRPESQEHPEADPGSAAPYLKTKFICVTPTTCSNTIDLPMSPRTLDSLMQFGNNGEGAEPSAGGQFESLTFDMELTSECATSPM
Sequence of Heat shock factor protein 1 (Homo sapiens) (Q00613 whole entry, looked up): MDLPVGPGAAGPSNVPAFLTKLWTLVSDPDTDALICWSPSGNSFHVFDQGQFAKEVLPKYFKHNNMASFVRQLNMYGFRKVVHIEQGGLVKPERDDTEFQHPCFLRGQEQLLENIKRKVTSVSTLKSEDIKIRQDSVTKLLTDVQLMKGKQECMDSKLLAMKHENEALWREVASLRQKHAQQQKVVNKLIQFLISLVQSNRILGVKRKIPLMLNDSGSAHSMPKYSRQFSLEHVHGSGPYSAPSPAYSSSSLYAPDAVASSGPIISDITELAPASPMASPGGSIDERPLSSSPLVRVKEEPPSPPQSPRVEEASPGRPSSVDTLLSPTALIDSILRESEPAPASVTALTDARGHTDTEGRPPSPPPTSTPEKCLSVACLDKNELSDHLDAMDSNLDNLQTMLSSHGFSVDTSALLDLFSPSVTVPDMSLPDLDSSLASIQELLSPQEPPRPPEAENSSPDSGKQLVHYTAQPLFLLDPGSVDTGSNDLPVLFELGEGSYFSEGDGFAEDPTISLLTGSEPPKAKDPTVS
Sequence of Transcription factor Sp1 (Homo sapiens) (P08047 whole entry, looked up): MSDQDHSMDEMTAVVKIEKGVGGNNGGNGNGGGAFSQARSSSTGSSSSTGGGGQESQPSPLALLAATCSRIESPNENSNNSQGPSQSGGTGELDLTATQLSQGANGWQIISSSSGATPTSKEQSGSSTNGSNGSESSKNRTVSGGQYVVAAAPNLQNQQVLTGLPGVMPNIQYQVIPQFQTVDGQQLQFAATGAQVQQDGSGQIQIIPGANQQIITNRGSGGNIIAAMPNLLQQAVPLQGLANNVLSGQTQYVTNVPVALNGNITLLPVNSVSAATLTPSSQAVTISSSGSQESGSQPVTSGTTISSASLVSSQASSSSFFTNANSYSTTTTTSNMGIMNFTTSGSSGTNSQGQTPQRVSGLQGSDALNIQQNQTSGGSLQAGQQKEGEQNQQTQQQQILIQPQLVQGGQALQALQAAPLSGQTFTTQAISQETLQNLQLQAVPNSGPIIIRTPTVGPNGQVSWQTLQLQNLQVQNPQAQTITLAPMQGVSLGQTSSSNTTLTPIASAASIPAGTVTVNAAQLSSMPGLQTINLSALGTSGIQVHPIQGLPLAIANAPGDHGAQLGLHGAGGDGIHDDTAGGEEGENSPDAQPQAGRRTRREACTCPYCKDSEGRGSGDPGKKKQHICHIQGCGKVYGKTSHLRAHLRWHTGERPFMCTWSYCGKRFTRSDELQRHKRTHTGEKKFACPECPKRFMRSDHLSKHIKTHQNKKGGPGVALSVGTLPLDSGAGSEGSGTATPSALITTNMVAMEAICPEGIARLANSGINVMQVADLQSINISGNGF
Sequence of Paired box protein Pax-6 (Homo sapiens) (P26367 whole entry, looked up): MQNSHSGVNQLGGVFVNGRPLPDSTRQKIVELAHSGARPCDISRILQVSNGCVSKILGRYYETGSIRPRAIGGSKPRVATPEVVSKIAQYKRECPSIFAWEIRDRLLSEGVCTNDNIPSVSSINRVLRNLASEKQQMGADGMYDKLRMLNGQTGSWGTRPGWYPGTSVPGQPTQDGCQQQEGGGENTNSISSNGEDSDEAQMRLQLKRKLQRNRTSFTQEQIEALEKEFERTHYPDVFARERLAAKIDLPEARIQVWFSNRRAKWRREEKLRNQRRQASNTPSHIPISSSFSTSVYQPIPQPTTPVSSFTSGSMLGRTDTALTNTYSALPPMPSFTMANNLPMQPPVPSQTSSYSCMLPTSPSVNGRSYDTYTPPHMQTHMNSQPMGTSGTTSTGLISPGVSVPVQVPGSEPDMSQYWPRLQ
Sequence of Hypoxia-inducible factor 1-alpha (Homo sapiens) (Q16665 whole entry, looked up): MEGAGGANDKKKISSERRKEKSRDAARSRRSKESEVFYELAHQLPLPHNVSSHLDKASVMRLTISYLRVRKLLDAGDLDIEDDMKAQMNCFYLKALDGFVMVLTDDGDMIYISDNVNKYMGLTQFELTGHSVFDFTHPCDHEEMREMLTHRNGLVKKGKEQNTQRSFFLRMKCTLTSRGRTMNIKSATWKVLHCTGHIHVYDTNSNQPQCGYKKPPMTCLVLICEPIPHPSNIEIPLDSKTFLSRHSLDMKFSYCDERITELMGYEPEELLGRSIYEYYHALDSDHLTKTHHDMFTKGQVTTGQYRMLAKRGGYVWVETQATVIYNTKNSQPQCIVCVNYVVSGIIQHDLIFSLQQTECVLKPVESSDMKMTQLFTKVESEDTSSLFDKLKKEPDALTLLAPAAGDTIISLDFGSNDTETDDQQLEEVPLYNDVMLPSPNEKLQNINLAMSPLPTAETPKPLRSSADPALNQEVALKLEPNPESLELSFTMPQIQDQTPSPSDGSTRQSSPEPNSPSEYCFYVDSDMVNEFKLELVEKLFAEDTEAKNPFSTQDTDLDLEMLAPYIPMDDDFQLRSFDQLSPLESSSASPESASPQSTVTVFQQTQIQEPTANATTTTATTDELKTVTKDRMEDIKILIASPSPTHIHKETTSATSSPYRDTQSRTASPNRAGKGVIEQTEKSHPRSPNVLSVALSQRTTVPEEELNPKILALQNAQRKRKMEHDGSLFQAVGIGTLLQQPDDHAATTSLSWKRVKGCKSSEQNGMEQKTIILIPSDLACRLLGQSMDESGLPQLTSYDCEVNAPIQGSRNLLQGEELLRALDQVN
Sequence of Bile acid receptor (Homo sapiens) (Q96RI1 whole entry, looked up): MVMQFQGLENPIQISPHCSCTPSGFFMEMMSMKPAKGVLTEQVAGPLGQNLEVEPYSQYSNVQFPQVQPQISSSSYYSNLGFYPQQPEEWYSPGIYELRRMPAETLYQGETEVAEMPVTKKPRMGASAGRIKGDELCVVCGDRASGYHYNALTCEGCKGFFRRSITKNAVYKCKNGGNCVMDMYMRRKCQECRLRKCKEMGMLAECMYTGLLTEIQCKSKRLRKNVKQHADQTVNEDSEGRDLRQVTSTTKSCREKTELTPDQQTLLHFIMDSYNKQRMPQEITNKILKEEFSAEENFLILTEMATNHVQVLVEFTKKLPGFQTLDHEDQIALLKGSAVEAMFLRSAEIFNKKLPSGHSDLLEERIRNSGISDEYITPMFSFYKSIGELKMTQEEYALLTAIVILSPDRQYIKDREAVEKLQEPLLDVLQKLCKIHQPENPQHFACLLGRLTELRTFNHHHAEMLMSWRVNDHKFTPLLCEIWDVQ

With `C=CC=CC=CCCCCC`, the AC50 was 40.4 µM (active) in [1] and 6.94 µM (active) in test [11]. Besides, the outcome in test [2], in [3], in test [4], in test [5], in test [6] and in test [7] was inactive. For the same compound, the result in [8], in test [9], in test [10], in [12], in test [13] and in [14] was inactive. Further, the result in [15], in test [16], in test [17] and in test [18] was inactive.

As for `CCCCCCCCCCCCCCCC[N+](C)(C)CC`, the result in test [1], in test [2], in test [4], in test [5], in test [6] and in test [7] was inactive. Moreover, the compound was classed as inactive in test [8], in test [10], in test [11], in test [12], in [14] and in test [19]. The call in test [15], in test [16] and in [17] was inactive. Besides, the AC50 in test [3] was 9.27 µM (active); in test [9] it was 8.94 µM (active); in test [13], 8.95 µM (active); in test [18], 5.99 µM (active).

For the compound `CCCCCC/C=C\CCCCCCCC(=O)O`, the call in test [1], in test [2], in test [3], in [4], in test [5] and in test [6] was inactive. The outcome in test [7], in [8], in test [9], in test [20], in test [10] and in [11] was inactive. Moreover, the result in test [12], in [13], in test [14], in test [19], in test [15] and in [16] was inactive. For the same compound, the compound was classed as inactive in [17] and in [18].

Regarding `CCOC(=O)NNc1nncc2ccccc12`, the result in test [1], in test [2], in [3], in test [4], in test [5] and in [6] was inactive. In addition, the call in test [7], in test [8], in test [9], in test [10], in test [11] and in test [12] was inactive. In addition, the outcome in [14], in test [19], in test [15], in test [16], in [17] and in test [18] was inactive.

Consider `O=C(O)CC(C(=O)O)C(CC(=O)O)C(=O)O` (centres undefined), for which the compound was classed as inactive in [1], in test [2], in [3], in test [4], in test [5] and in test [6]. Moreover, the call in test [7], in test [8], in test [9], in test [20], in test [10] and in [11] was inactive. Further, the call in test [12], in [14], in [19], in test [15], in test [17] and in test [18] was inactive.

As to `Nc1nc2ccccc2[nH]1`, the outcome in test [1], in test [2], in [3], in test [4], in test [5] and in test [6] was inactive. Moreover, the compound was classed as inactive in test [7], in test [8], in [9], in test [20], in test [10] and in [14]. Also, the call in [19], in test [15], in test [16], in [17] and in test [18] was inactive.

As to `CCCCCCCC(C)=O`, the compound was called inactive in test [1], in test [2], in [3], in [4], in test [5] and in test [6]. For the same compound, the compound was classed as inactive in [7], in [8], in test [9], in [10], in test [11] and in [12]. Also, the call in [13], in test [14], in [19], in test [15], in test [16] and in test [17] was inactive. For the same compound, the compound was classed as inactive in test [18].

What is called AC50 is the concentration giving half of the maximal activity seen.
